PubChem BioAssay AID1025 (Sanford-Burnham Center for Chemical Genomics, 2008)
Out of some 96,000 compounds screened, fewer than 10 were called active.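 The calls were made as follows: active = activation factor of at least 2 at 5 µM in the primary screen; inactive = the rest.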 These entries were drawn from the full list.

Target: Cytochrome P450 2C19 (Homo sapiens) (UniProt P33261)
Test: enhancers of cytochrome P450 2C19 turnover – biochemical, luminescence, primary screen (AID 1025);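 also: 0 = wells with 2.5 mM tranylcypromine and 1 = vehicle-only wells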
Conditions: recombinant CYP2C19, luciferin-H EGE luminescence; at 5 µM; hits give high values; 0 = fully inhibited enzyme, 1 = untreated enzyme

Cytochrome P450 2C19 (Homo sapiens), sequence (P33261 whole entry, looked up): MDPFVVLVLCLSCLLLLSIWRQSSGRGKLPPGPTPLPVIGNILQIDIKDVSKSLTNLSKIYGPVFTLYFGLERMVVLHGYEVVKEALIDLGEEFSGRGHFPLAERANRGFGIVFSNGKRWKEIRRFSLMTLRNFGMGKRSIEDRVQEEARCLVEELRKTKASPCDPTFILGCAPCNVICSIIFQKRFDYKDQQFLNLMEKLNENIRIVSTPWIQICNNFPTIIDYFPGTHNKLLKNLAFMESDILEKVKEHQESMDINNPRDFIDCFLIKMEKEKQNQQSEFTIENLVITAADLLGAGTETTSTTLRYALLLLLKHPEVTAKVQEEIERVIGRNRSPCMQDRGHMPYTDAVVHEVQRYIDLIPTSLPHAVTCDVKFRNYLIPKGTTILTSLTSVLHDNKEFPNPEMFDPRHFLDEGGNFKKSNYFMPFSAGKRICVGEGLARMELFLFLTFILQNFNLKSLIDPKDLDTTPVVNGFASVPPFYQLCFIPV

Activation factor, inactive:
CC1CCC(N2CC(=O)N(Cc3ccc4c(c3)OCO4)C(c3ccc(F)cc3)C2=O)CC1 (stereo not drawn) 0.8
C/C(=N\NC(=O)c1ccccc1C)c1ccc(N2CCOCC2)cc1 1
C=CCOc1cccc(CNn2cn[nH]c2=S)c1 0.7
COc1cc(OC)cc(C(=O)NC(=S)N2CCN(c3ccc(C(F)(F)F)cc3[N+](=O)[O-])CC2)c1 0.8
Cc1ccc(N(Cc2ccc(C(=O)Nc3ccccc3C(=O)NCc3ccco3)cc2)S(C)(=O)=O)cc1C 0.1
Cc1cc(=O)oc2ccc(OCC(=O)O)cc12 1
NC(=O)c1c(NC(=O)CSc2nnc(-c3ccco3)n2N)sc2c1CCCC2 0.7
O=C(O)/C=C/C(=O)Nc1ccc(F)cc1F 0.9
Clc1ccc(COn2c(-c3ccc(Cl)cc3Cl)nc3ncccc32)cc1 0
CCOCCn1c(C(C)C)nc2ccccc21 0.8
O=C(CCc1ccc(S(=O)(=O)N2CCOCC2)cc1)Nc1ccc2ccccc2c1 0.4
CCC(CC)C(=O)N1CC(=O)Nc2ccc(Br)cc2C1c1ccccc1 (stereo not drawn) 0.5
CC(N)C12CC3CC(CC(O)(C3)C1)C2 (stereo not drawn) 0.9
COc1ccc(C(=O)CN(C(=O)c2ccc(Cl)cc2)N2C(=O)c3ccccc3C2=O)cc1 0.6
O=C(CCN1c2ccccc2Sc2ccccc21)Nc1ccccc1 0.2
CCOc1cc(CNCCN(C)C)c(Cl)cc1OCC(=O)NCCc1ccccc1 1
Cc1cc(C(=O)Nc2c(C)nn(Cc3ccccc3)c2C)on1 0.9
CC(C)CNC(=S)NNC(=O)c1ccccc1OC(F)F 0.8
Cc1ccccc1NC(=O)C(C)c1ccc(-c2ccccc2)c(F)c1 (stereo not drawn) 0.9
Cc1ccc(CS(=O)(=O)CCC(=O)NC2CC2)cc1 0.9
O=C(NC1CCCCC1)C1CC(=O)N(CCc2ccccc2)C1 (stereo not drawn) 1.1
Cc1ccc(C2NC(=S)NC3=C2N2CCC3CC2)cc1 (stereo not drawn) 1.1
C/C(=N\NS(=O)(=O)c1ccc(Br)cc1)c1cccs1 0.3
CC1(C)CC(CC(=O)O)C(=O)O1 (stereo not drawn) 1.1
CCOC(=O)c1cnc(SC)nc1Sc1ccc(Cl)cc1Cl 0.7
CS(=O)(=O)N(CC(=O)Nc1ccc(F)cc1F)c1cccc([N+](=O)[O-])c1 0.4
CSc1ccccc1NC(=O)c1cc(C2CC2)on1 0.7
O=C(/C=C\NCC(=O)c1ccccc1)c1ccccc1 0.5
O=C(NCc1ccccn1)c1cc(-c2ccccc2Cl)on1 0.9
COc1cc(/C=N\NC(=O)CNC(=O)c2cccc([N+](=O)[O-])c2)ccc1O 0.8
COc1ccc(CC(=O)Nc2sc(Cc3ccccc3)c(C)c2C(N)=O)cc1 1
FC(F)(F)c1nnc2ccc(N3CCN(c4ccccc4)CC3)nn12 0.7
CC1CC(C)CN(C(=O)CSc2nnc(CSc3ncccn3)n2C)C1 (stereo not drawn) 1.1
Cc1cc2[nH]ncc2cc1NC(=S)NC(=O)c1ccccc1 0
CCCCCCSc1nsc(N)n1 0.5
COc1cccc(-c2cc(C(=O)N/N=C/c3ccc(OC)c(COC(C)=O)c3)c3ccccc3n2)c1 0.5
CC1=NN(C(=O)Cc2ccc(C)cc2)C(O)(c2cccnc2)C1 (stereo not drawn) 0.4
ONC(=Nc1ccccc1)c1ccccc1Cl 0.7
Oc1ccccc1CNc1ncc(Br)cc1Br 0.6
Cc1nc(SCC(=O)N2CC(=O)Nc3ccccc32)c2c(C)c(C)sc2n1 0.5
COc1ccc(C(=S)Nc2ccccc2)cc1 0.3
N#Cc1ccc(-c2ccc(F)cc2)nc1Sc1ccccc1 1
OCCNc1nc2ccccc2n1-c1ncnc2sc3c(c12)CCC3 1.1
O=C(Nc1ccc(Br)cc1)c1cccc(NC(=O)C2C3CC4OC(=O)C2C4C3)c1 (stereo not drawn) 0.8
Cc1ccc(NC(=O)N2CCC(c3nc4c(nnn4Cc4c(F)cccc4Cl)c(=O)[nH]3)CC2)cc1 0
O=C(NC1CCc2ccccc21)C12CN(Cc3ccccc3)CC1C(c1cccc([N+](=O)[O-])c1)=NO2 (stereo not drawn) 0.9
S=C1NC(c2ccccc2)=NCN1c1ccc(Br)cc1 0.5
COC(=O)c1ccc(CSc2nc3cc(Cl)ccc3o2)cc1 1.1
O=C(NCCc1ccccc1)c1ccc(NC2=NC3CS(=O)(=O)CC3S2)cc1 (stereo not drawn) 0.9
Cn1nc(-c2ccccc2)c(CSc2cccc(Cl)c2)c1Cl 0.5
CC1(C)COC(c2cccn2Cc2ccccc2Cl)=N1 1
S=c1[nH]nc(-c2ccc(Cl)cc2)n1CC1CCCO1 (stereo not drawn) 0.6
Cc1ccc(C2CC2C(=O)NN)cc1 (stereo not drawn) 0.5
N=c1c2c(-c3ccccc3)c(-c3ccccc3)oc2ncn1Cc1ccco1 0.8
O=c1[nH]c(CCl)nc2cc(-c3ccc(Cl)cc3)sc12 0.7
CCCSC(=S)NC1CCS(=O)(=O)C1 (stereo not drawn) 0.9
CC(Sc1nnc(Cc2ccc([N+](=O)[O-])cc2)o1)C(N)=O (stereo not drawn) 0.8
Cc1ccc(NC(=S)NCCN2CCOCC2)cc1 0.8
Cc1cnc(NC(=O)CSc2nnc(C)s2)s1 0.8
Cc1ccc(N2C(=O)C(Cc3ccccc3)NC2=S)cc1 (stereo not drawn) 0.6
CC1=C(C)CC(C(=O)NNC(=O)c2ccccc2O)C(C(=O)O)C1 (stereo not drawn) 1.1
CCN(CC(=O)Nc1ccccc1OC)C(=O)Cn1cnc2ccccc2c1=O 1
O=c1[nH][nH]c(C(F)(F)F)c1C=NCc1ccccc1Cl 0.1
COC(=O)c1sc2ncccc2c1OCc1ccc(Cl)cc1Cl 1
CCOC(=O)C1Sc2[nH]c(=O)sc2C(c2ccc(Cl)cc2)C1C(=O)OCC (stereo not drawn) 0.8
C=CCN(N=Nc1cccc([N+](=O)[O-])c1)c1cccc([N+](=O)[O-])c1 0.8
CC(CC(=O)Nc1cc(C(F)(F)F)ccc1Cl)c1ccccc1 (stereo not drawn) 0.4
C(=N/N1CCN(c2ccccc2)CC1)/c1cccs1 0.5
CC1(C)CC(=O)C(C=NCCN2CCN(C(=S)Nc3cccc(Cl)c3)CC2)=C(O)C1 0.4
O=C(C1=C(O)C(=O)N(Cc2ccccc2)C1c1ccco1)c1ccco1 (stereo not drawn) 1.2
Nc1nc(C23CC4CC(CC(C4)C2)C3)cs1 0.6
CC(C)N(c1ccccc1)c1ncnc(NCCC(=O)O)c1[N+](=O)[O-] 0.4
CC1=C(C(N)=O)C(c2sccc2C)n2nnnc2N1 (stereo not drawn) 0.9
